# Experimental data reported in PubChem BioAssay AID504332 (National Center for Advancing Translational Sciences (NCATS), 2011).
# The campaign covered roughly 350,000 compounds. About 31,000 (8.9%) were called active. Entries that show only a call come without a potency. Inconclusive results (about 15%) are left out. This is one part of a sample in which actives are shown more often than they occur. A number with no mark means an inactive call. The call rests on the fitted dose curve; in most records, active means well fitted inhibition curve with a large enough effect; inconclusive means small, poorly fitted or top-dose-only effect; inactive means no such curve, though single readings can be large or run the other way.
# Molecular target: Histone-lysine N-methyltransferase EHMT2 (Homo sapiens) (UniProt Q96KQ7)
# Sequence (Q96KQ7 913-1193 limits assumed): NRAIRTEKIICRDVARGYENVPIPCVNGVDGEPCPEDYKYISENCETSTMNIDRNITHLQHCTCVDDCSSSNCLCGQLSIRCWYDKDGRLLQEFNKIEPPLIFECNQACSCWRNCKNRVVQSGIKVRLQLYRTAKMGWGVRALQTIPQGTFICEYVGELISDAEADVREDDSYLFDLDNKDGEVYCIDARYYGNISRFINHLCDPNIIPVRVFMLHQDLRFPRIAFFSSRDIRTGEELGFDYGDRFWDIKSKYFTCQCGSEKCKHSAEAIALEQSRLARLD
# Experiment: qHTS Assay for Inhibitors of Histone Lysine Methyltransferase G9a; further: nearly all actives have a fitted effect of over 75% in size
# Conditions: G9a H3K9 monomethylation, AlphaScreen, 2 h; series mostly up to 59 µM
# In short: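 Using a bead-based AlphaScreen, monomethylated H3K9 product from 2 h room-temperature reactions (G9a 20 nM, peptide 500 nM, SAM 20 uM) was detected with 0.5 ug/mL rabbit anti-H3K9me1 antibody.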
# Potency means the concentration at half of the fitted maximal effect.
Structure (SMILES),Potency,"activity, negative = inhibition"
Cc1ccc(Cl)cc1N1CCN(C(=O)c2cn(C)c3ccc(S(=O)(=O)N(C)C4CCCCC4)cc3c2=O)CC1,inactive,–
CCOc1ccccc1C(=O)NC1(C(F)(F)F)C(=O)Nc2c1c(=O)[nH]c(=O)n2-c1ccc(F)cc1 (stereo unspecified),inactive,–
CCOC(=O)c1cc(-c2ccc(OC)c(S(=O)(=O)Nc3ccc(OC)cc3OC)c2)on1,inactive,–
O=C(CC1(O)C(=O)N(CN2CCOCC2)c2ccccc21)c1ccccc1 (stereo unspecified),inactive,–
CN(C)/C=C1\C=C(c2ccccc2)OC1=O,39.8 µM (active),–
Cc1ccc(S(=O)(=O)N2CCN(CC(=O)N/N=C/c3cc([N+](=O)[O-])ccc3Cl)CC2)cc1,inactive,–
CCCCNC(=O)c1ccc(-n2c(=S)[nH]c3ccccc3c2=O)cc1,inactive,–
O=C(CN1C(=O)c2ccccc2C1=O)NCc1ccc(C(=O)O)cc1,inactive,–
Cc1ccc2cccc(NC(=O)c3cccc4ccccc34)c2n1,inactive,–
O=C(Nc1nnc(C2CC(=O)N(c3ccc(Cl)cc3)C2)s1)c1ccco1 (stereo unspecified),inactive,–
CC1CN(C(=S)SCC(=O)c2ccccc2)CC(C)O1 (stereo unspecified),1.78 µM (active),–
CN(C)S(=O)(=O)N1CCN(c2ccc([N+](=O)[O-])cc2)CC1,inactive,–
COc1ccc(NC(=O)c2cn(-c3ccccc3)nc2SC)cc1,39.8 µM (active),–
COc1ccc(C)cc1NC(=O)CN(C)S(=O)(=O)c1ccc2c(c1)n(C)c(=O)c(=O)n2C,–,42.7% [at 102 µM]
CC1=CC(C)(C)NC(=S)N1c1ccccc1,inactive,–
O=S(=O)(NC1CCN(S(=O)(=O)c2ccc3c(c2)OCCO3)CC1)c1c(F)cccc1F,–,3.66% [at 12.7 µM]
CCC(=C/c1sc2ccc3ccccc3c2[n+]1C)/C=C1\Sc2ccc3ccccc3c2N1C,3.16 µM (active),–
O=C(COC(=O)c1ncc(Cl)c(Cl)c1Cl)NCc1ccccc1,inactive,–
COC(=O)N/N=C/c1cn(CCCOc2ccc(C)cc2)c2ccccc12,inactive,–
CN(C)N=Nc1ccc2nc[nH]c2c1,1.78 µM (active),–
CCOC(=O)c1ccc2c(c1)N(Cc1cccc(OC)c1)C(=O)c1ccccc1S2(=O)=O,inactive,–

Structure (SMILES),Potency,"activity, negative = inhibition"
COc1ccc2c(CC(=O)OCC(=O)NC(N)=O)coc2c1,inactive,–
O=C(O)c1cc([N+](=O)[O-])c(Nc2cccc3ccccc23)c([N+](=O)[O-])c1,44.7 µM (active),–
O=S(=O)(NCCc1ccncc1)c1ccccc1,inactive,–
CCOc1ccccc1NS(=O)(=O)c1cc2c3c(c1)C(C)C(=O)N3CCC2 (stereo unspecified),inactive,–
Cc1ccc(Cc2nnc(SCC(=O)Nc3ccc(C)cc3C)[nH]c2=O)cc1,inactive,–
CC(C)OC(=O)CN1C(=O)c2ccccc2C1=O,–,-1.86% [at 12.7 µM]
Nc1cc(C(F)(F)F)ccc1N1CCOCC1,50.1 µM (active),–
Cc1ccc(NN=Nc2nc3c([nH]2)c(=O)n(C)c(=O)n3C)cc1,1.58 µM (active),–
CC(=O)NC(=S)Nc1ccc(NC(=S)NC(=O)c2ccc([N+](=O)[O-])cc2)cc1,inactive,–
COc1ccc(-c2c(-c3ccc(OC)cc3O)nc(C)nc2C(F)(F)F)cc1,–,0.626% [at 102 µM]
CCOC(=O)Cc1csc(NC(=O)CSc2nnc(-c3cccnc3)n2Cc2ccco2)n1,inactive,–
Cc1cc(F)ccc1NC1(c2ccccc2)C(=O)c2ccccc2C1=O,14.1 µM (active),–
CCOC(=O)C1CCN(S(=O)(=O)c2ccc3c(c2)N(C(C)=O)CCO3)CC1,inactive,–
Cc1ccc(C(=O)O)cc1-c1ccc(/C=C2\SC(=O)N(CC(=O)Nc3ccc4c(c3)OCO4)C2=O)o1,15.8 µM (active),–
CCOC(=O)c1sc(NC(=O)CSc2nc3c(c(=O)n2-c2ccccc2)SCC3)c(C(=O)OCC)c1C,inactive,–
COc1cn(CC(=O)Nc2cccc(C)c2C)c(CN2CCCCC2)cc1=O,inactive,–
O=C(/C=C/Nc1ccc(S(=O)(=O)Nc2cnc3ccccc3n2)cc1)c1cccnc1,70.8 µM (active),–
CCOC(=O)N1CCN(CC(=O)Nc2ccc(F)cc2)CC1,inactive,–
NC(=O)CCN1CCN(S(=O)(=O)/C=C/c2ccccc2)CC1,inactive,–
Cc1c(CNC2CCCCC2)c(C(=O)O)c(C)n1Cc1cccc(Cl)c1,inactive,–
O=C(Nc1nc2c(F)cc(F)cc2s1)C1COc2ccccc2O1 (stereo unspecified),inactive,–

Structure (SMILES),Potency,"activity, negative = inhibition"
CCOC(=O)Cc1csc(SCC(=O)Nc2ccc(C)cc2F)n1,inactive,–
C#CCOCCOCCOCCNc1nc(N2CCN(C(=O)Cn3cc(CCCCN)nn3)CC2)nc(N2CCN(C(=O)[C@H](CCCCN)n3cc(CCC(=O)O)nn3)CC2)n1,–,5.8% [at 2.33 µM]
N#Cc1cnn2cc(CCN3CCOCC3)c(-c3ccc(F)cc3)nc12,inactive,–
COc1ccc(C2CC(c3ccc(C)cc3)Nc3nc(N)nn32)cc1 (stereo unspecified),inactive,–
CCOc1ccc(N(CC)S(=O)(=O)N2CCCC(C(=O)NCc3ccc(Cl)cc3)C2)cc1 (stereo unspecified),inactive,–
CCOC(=O)c1c(-c2ccc(-c3ccccc3)cc2)csc1NC(=O)CCC(=O)O,inactive,–
COc1ccc(CC(=O)NC2CCSc3ccccc32)cc1OC (stereo unspecified),inactive,–
COc1ccc(C(=O)N2CCC(c3nc4ccccc4o3)CC2)cc1,inactive,–
C=CCN1C(=O)c2ccc(C(=O)N3CCC(C(=O)OCC)CC3)cc2C1=O,inactive,–
Cc1ccc2c(c1)c1c(c(=O)n(-c3ccccc3)c(=O)n1CC(=O)c1ccc(Cl)cc1)n2C,inactive,–
COC(=O)c1ccc(NC(=O)CCc2c(C)nc3c(c(C)nn3-c3ccc(C)cc3)c2C)cc1,inactive,–
COc1ccc(/C(C)=N/NC(=O)c2ccc3nc[nH]c3c2)cc1,inactive,–
COc1cc(Cl)c(C)cc1NC(=O)CCc1nc2cccnc2n1Cc1cccs1,inactive,–
COc1cc(NS(=O)(=O)c2ccc(NC(C)=O)cc2)cc(OC)c1,inactive,–
COc1ccccc1-c1ccnc2[nH]n(-c3ccccc3)c(=O)c12,inactive,–
COc1ccc(C2NC(=O)c3ccccc3N2)cc1 (stereo unspecified),inactive,–
COc1ccc(/C=C/c2nc(C#N)c(NCc3ccc(F)cc3)o2)cc1OC,inactive,–
COc1ccccc1C1C(C(=O)N2CCCCC2)=C(C)Nc2nc3ccccc3n21 (stereo unspecified),inactive,–
CCOC(=O)CC1(NC(=O)c2cc(COc3cncc(Cl)c3)on2)CCCCC1,inactive,–
